{"source": "PubChem BioAssay AID1259240", "about": "(Keith Lab, Institute of Cancer Science, University of …, 2017)", "note": "The source made the active and inactive calls. No stated cut-off is given here; in the data, active means fold change mostly below about -2 (no sharp cut-off); inactive means mostly above about -1.8."}
{"assay": "TERT promoter activity modulators, primary screen, cell-based, luciferase reporter, human (AID 1259240)", "conditions": "A2780 TERT promoter luciferase reporter, 16 h; at 20 µM, fold versus average of vehicle-only wells"}
{"smiles": "O=c1[nH]c(-c2ccc3nsnc3c2)nc2ccccc12", "outcome": "inactive"}
{"smiles": "CCCc1nc2ccccc2c2nc(N)nn12", "fold change": "-2.02 (active)"}
{"smiles": "Cc1nc(SCC(=O)NCC2CCCO2)c2c(=O)n(C)c(=O)n(C)c2n1", "note": "(stereo not given)", "fold change": "1.01 (inactive)"}
{"smiles": "CCn1c(Oc2ccccc2)nc2c1c(=O)n(C)c(=O)n2C", "fold change": "-1.53 (inactive)"}
{"smiles": "CC1CCC(NS(=O)(=O)c2cccc3cccnc23)CC1", "note": "(stereo not given)", "fold change": "-2.05 (active)"}
{"smiles": "CCOc1ccc2c(c1)CN(c1ccc(Cl)cc1)CO2", "fold change": "-1.19 (inactive)"}
{"smiles": "CN(CC(=O)NCC1CCCO1)S(=O)(=O)c1ccc2c(c1)c(=O)n(C)c(=O)n2C", "note": "(stereo not given)", "fold change": "1.06 (inactive)"}
{"smiles": "CCCN(CCC)C(=O)C1CCCN(S(=O)(=O)c2ccc3c(c2)oc(=O)n3C)C1", "note": "(stereo not given)", "fold change": "1.49 (inactive)"}
{"smiles": "CC1CCCCC1NC(=O)c1cc2c(s1)-c1ccccc1OC2", "note": "(stereo not given)", "fold change": "-2.96 (active)"}
{"smiles": "Cc1ccc2ccc(C(Nc3ccccn3)c3ccncc3)c(O)c2n1", "note": "(stereo not given)", "fold change": "-1.62 (inactive)"}
{"smiles": "CCc1ccc(S(=O)(=O)n2c(C)nc3ccccc32)cc1", "fold change": "-2.42 (active)"}
{"smiles": "CCc1nnc(NC(=O)CSc2ncnc3ccccc23)s1", "fold change": "1.11 (inactive)"}
{"smiles": "COc1ccccc1C(=O)[C@H]1C(=O)N[C@@]2(C)C[C@@H]1c1cccc(OC)c1O2", "fold change": "-1.16 (inactive)"}
{"smiles": "COc1ccc2cc3c(N)nn(C(=O)c4cncc(Br)c4)c3nc2c1", "fold change": "-1.5 (inactive)"}
{"smiles": "Cc1sc(-c2c(C#N)c(N)nc3c2CCCC3)cc1Br", "fold change": "-4.77 (active)"}
{"smiles": "Cn1c(C(=O)NCCN2CCOCC2)cc2c(=O)[nH]c3ccccc3c21", "fold change": "1.17 (inactive)"}
{"smiles": "COc1ccc(N2CCN(c3ccc4nnc(C)n4n3)CC2)cc1", "fold change": "-1.14 (inactive)"}
{"smiles": "CCOC(=O)c1nn(-c2ccc(OC)cc2)c(=O)c2c(NC(C)=O)scc12", "fold change": "1.14 (inactive)"}
{"smiles": "CCN(CC)S(=O)(=O)c1ccc2c(c1)N(CC(=O)NC1CC1)C(=O)CO2", "fold change": "-1.73 (inactive)"}
{"smiles": "Cc1ccc(NC(=O)Nc2ccc3c(c2)N(C)C(=O)CS3)c(C)c1", "fold change": "-1.06 (inactive)"}
{"smiles": "Cc1cc(S(=O)(=O)n2nc(-c3cccc(F)c3)cc2N)ccc1F", "fold change": "-1.3 (inactive)"}
{"smiles": "COc1ccc(C2=NN3C(C2)c2cc(Cl)ccc2OC3c2cccnc2)cc1", "note": "(stereo not given)", "fold change": "1.37 (inactive)"}
{"smiles": "O=S(=O)(Nc1cccc(C(F)(F)F)c1)c1cccc2cccnc12", "fold change": "-1.42 (inactive)"}
{"smiles": "COc1ccccc1-c1nc(-c2ccccn2)no1", "fold change": "-2.84 (active)"}
{"smiles": "CCOC(=O)C1CCN(c2c(Nc3ccc4c(c3)OCCO4)c(=O)c2=O)CC1", "fold change": "-1.02 (inactive)"}
{"smiles": "CN(CC(=O)NC(C)(C)C)S(=O)(=O)c1ccc2c(c1)c(=O)n(C)c(=O)n2C", "fold change": "-1.36 (inactive)"}
{"smiles": "Cc1cc(C(=O)Nc2ccc(F)cc2F)on1", "fold change": "1.55 (inactive)"}
{"smiles": "Cc1noc(C(=O)N2CCN(c3ccccc3)CC2)c1Cl", "fold change": "-1.23 (inactive)"}
{"smiles": "CCOC(=O)c1sc2nccc3c2c1N=CN3c1ccccc1", "fold change": "-1.96 (inactive)"}
{"smiles": "CCOC(=O)c1c(C)n(C)c2ccc(OCC(O)CN3CCCCC3C)cc12", "note": "(stereo not given)", "fold change": "-2.14 (active)"}
{"smiles": "CCCN1C(=O)C2(/C(=C(/O)c3ccc(C)cc3)C(=O)C(=O)N2CCOC)c2ccccc21", "note": "(stereo not given)", "fold change": "1.26 (inactive)"}
{"smiles": "CCc1nccn1S(=O)(=O)c1ccc(OC)c(OC)c1", "fold change": "-2.54 (active)"}
{"smiles": "O=C(CSc1nnc(Cc2cc(=O)[nH]c(=O)[nH]2)n1-c1ccc(Cl)cc1)c1ccccc1", "fold change": "-1.09 (inactive)"}
{"smiles": "Cc1ccc(Cn2nc(C)c(NC(=O)c3onc(C)c3Cl)c2C)cc1", "fold change": "1.31 (inactive)"}
{"smiles": "O=C(OCCCN=C1NS(=O)(=O)c2ccccc21)c1cccs1", "outcome": "active"}
{"smiles": "Cc1cc(NC(=O)CSc2nnc(Cc3cc(=O)[nH]c(=O)[nH]3)n2-c2ccccc2)no1", "fold change": "-1.88 (inactive)"}
{"smiles": "CCc1ccc(N2CC(O)=C(c3nc4ccccc4c(=O)[nH]3)C2=N)cc1", "outcome": "inactive"}
{"smiles": "CCn1ncc(CNC(=O)c2cnn3c(C(F)F)cc(-c4ccc(C)cc4)nc23)c1C", "fold change": "1.02 (inactive)"}
{"smiles": "Cc1nn2c(=O)/c(=C/c3ccc(Cl)c(Cl)c3)sc2nc1=O", "fold change": "1.84 (inactive)"}
{"smiles": "Cc1cccc2nc(COc3ccc(Cl)cc3)cn12", "fold change": "-4.52 (active)"}
